# Source: PubChem BioAssay (several laboratories)
# tim10-1 inh: inhibits growth of tim10-1 mutant yeast | S. cerevisiae tim10-1 ts strain growth, BacTiter-Glo, 24 h | inhibition, % at 20 µM | 330,000 compounds, 2.2% hits | AID 463190;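 active means inhibition of at least 40%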;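 further: mutant grown at 25 °C; 0% = DMSO wells with yeast and 100% = wells holding no yeast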
# NLRP3 yeast inh: blocks the NALP3 inflammasome reconstituted in yeast. Yeast reconstituted NLRP3/ASC/caspase-1, beta-gal luminescence, 24 h. inhibition, % at 10 µM. 330,000 compounds, 0.39% hits. AID 2825;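 active means inhibition of 50% or more; inactive means inhibition below 50%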;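 further: plate controls were induced DMSO wells for no effect and uninduced yeast grown without galactose for full effect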
# TIM10 inh: growth inhibitors of TIM10 yeast strain; S. cerevisiae TIM10 strain growth, BacTiter-Glo luminescence, 24 h; inhibition, % at 10 µM; 330,000 compounds, 1.4% hits;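 active means inhibition of 40% or more at the single tested concentration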;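 further: wild-type TIM10 isogenic control strain grown at permissive 25 °C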
# V-ATPase pH: alters yeast V-ATPase proton transport; S. cerevisiae, pHLuorin cytosolic pH fluorescence; response, % at 10 µM; 350,000 compounds, 0.37% hits; in the data active means response mostly above about 7.3%, no sharp cut-off; inactive means mostly below about 5.4%; further: actives read high
# tim23-1 inh: growth inhibitors of tim23-1 mutant yeast; 330,000 compounds, 1.3% hits; S. cerevisiae tim23-1 growth, BacTiter-Glo luminescence, 24 h; inhibition, % at 20 µM; AID 463212;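 active means growth inhibition of the mutant yeast at or above 50%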;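 further: temperature-sensitive mutant grown at 25 °C; plate controls were DMSO-treated mutant yeast for no effect and medium wells lacking yeast for full effect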
# NALP1 inh: inhibitors of NALP1 inflammasome in yeast; S. cerevisiae NALP1/ASC/caspase-1 growth, X-gal OD620, 72 h; inhibition, % at 10 µM; 280,000 compounds, 0.61% hits; in the data active means inhibition mostly above about 24%, no sharp cut-off; inactive means mostly below about 32%
# NALP3 confirm: confirmation of NALP3 inhibitors in yeast; shares compounds with NLRP3 yeast inh; yeast expressing human NALP3, luminescence; inhibition, % at 10 µM; 1,300 compounds, 81% hits; AID 435006; in the data active means inhibition above about 48%
# Casp1-ASC yeast: counter-screen for NALP3 inhibitors: yeast caspase-1-ASC. shares compounds with NLRP3 yeast inh. yeast expressing Caspase-1-ASC, luminescence counter screen. inhibition, % at 10 µM. 1,000 compounds, 66% hits
# NALP3 yeast rt: yeast NALP3 inhibition, confirmed on retest | 1,000 compounds, 53% hits | inhibition, % at 10 µM | AID 488794 | yeast expressing human NALP3, luminescence read-out | shares compounds with NLRP3 yeast inh
# Starred values were filed as active, the others as inactive; nt = not tested or not shown. In the library only some 4.2% were active in any assay of this set; here they are far more common. Unless noted, no stated cut-off is given here; in the data, active means inhibition above about 50%; inactive means the rest.
SMILES,tim10-1 inh,NLRP3 yeast inh,TIM10 inh,V-ATPase pH,tim23-1 inh,NALP1 inh,NALP3 confirm,Casp1-ASC yeast,NALP3 yeast rt
O=C(Nc1ccccn1)Nc1ccccc1Cl,5,66*,-4,2,18,19,72*,61*,44
COC(=O)c1ccccc1OCC(=O)NC1CCCCC1,-32,77*,-11,-1,4,23,85*,89*,71*
Clc1ccc(-c2cc(-c3ccccc3)on2)cc1,-9,18,3,-3,5,nt,nt,nt,nt
O=C1CS/C(=C/C(=O)c2cccc(Cl)c2)N1,-21,66*,14,6,48,-7,72*,54*,59*
CCC(=O)N1CCN(c2ccnc3cc(Cl)ccc23)CC1,2,14,14,3,2,nt,nt,nt,nt
C/C(=N\Nc1nc(N2CCCCC2)nc(N2CCOCC2)n1)c1cccs1,7,12,5,-2,11,11,nt,nt,nt
OC[C@H]1O[C@@H](O[C@@H]2[C@@H](CO)O[C@@](O)(CO)[C@H]2O)[C@H](O)[C@@H](O)[C@H]1O,8,-5,6,0,20,nt,nt,nt,nt
c1ccc(Oc2cc(-c3ccccc3)ncn2)cc1,15,52*,1,-5,25,1,47,71*,55*
Cc1ccccc1OCc1nc(C#N)c(N2CCCC2)o1,1,71*,-7,-2,13,2,81*,83*,71*
CCOc1ccc(C(=O)Nc2ccccc2CC)cc1[N+](=O)[O-],-41,53*,-55,4,-39,36,60*,53*,55*
CN(CCOc1ccccc1)c1ccc(S(=O)(=O)N2CCCCC2)cn1,24,55*,-5,-6,33,-9,60*,47,52*
CNC(=O)c1c(O)c2cccc3c2n(c1=O)CCC3,-14,50*,31,-2,49,0,64*,39,48
OC(CN1C2=NCCN2c2ccccc21)c1ccc2c(c1)OCO2 (configuration not stated),-4,57*,9,0,-2,8,82*,45,40
CC(NC(=O)c1ccccc1F)C12CC3CC(CC(C3)C1)C2 (configuration not stated),21,51*,23,-1,34,nt,60*,53*,38
COc1ccc(-c2csc(NCCn3c(C)nc4cc(C(F)(F)F)ccc43)n2)cc1,15,23,13,0,47,nt,nt,nt,nt
CCSc1nc2sc3c(c2c(=O)n1-c1ccccc1)CCN(C)C3,-28,51*,-34,-4,21,13,66*,48,46
COc1ccc2oc(=Nc3cccc(F)c3)c(C(N)=O)cc2c1,-8,50*,-28,2,-41,2,62*,63*,39
NC(=O)CC(NC(=O)Cc1ccc(Br)cc1)c1ccc(N2CCC(Cc3ccccc3)CC2)c([N+](=O)[O-])c1 (configuration not stated),8,51*,12,6,5,nt,80*,18,4
O=C1c2cccc3c(Nc4ccccc4Cl)c([N+](=O)[O-])cc(c23)C(=O)N1CCO,1,54*,-15,1,42,16,71*,56*,56*
O=C(Nc1cccc(O)c1)c1noc2c1CCc1ccccc1-2,15,63*,-8,1,33,50,58*,52*,57*
COc1cccc(Nc2ncnc3ccc(Br)cc23)c1,nt,nt,nt,3,nt,nt,nt,nt,nt
CCn1c(SCC(=O)Nc2cccc(C)c2)nc2nc3c(cc2c1=O)COC(C)(C)C3,12,24,0,2,18,-4,nt,nt,nt
Cc1ccc(C)c(NC(=O)c2ccc(S(=O)(=O)C(F)F)cc2)c1,-37,53*,-24,0,16,24,65*,46,43
CCc1sc(C(=O)N2CCc3ccccc32)cc1C,9,51*,6,1,43,-4,34,nt,nt
CC1CC(C)(C)N(C(=O)CN2C(=O)c3ccccc3C2=O)c2ccccc21 (configuration not stated),36,52*,-2,3,31,-45,10,nt,nt
SMILES,tim10-1 inh,NLRP3 yeast inh,TIM10 inh,V-ATPase pH,tim23-1 inh,NALP1 inh,NALP3 confirm,Casp1-ASC yeast,NALP3 yeast rt
C[C@]12CCC(=O)C[C@@H]1CC[C@@H]1[C@@H]2CC[C@]2(C)[C@@H](C(=O)COC(=O)CCC(=O)O)CC[C@@H]12,24,54*,5,0,26,29,77*,51*,47
Cc1cc(-c2ccccc2)nc(N/N=C/c2cccnc2)n1,6,13,20,2,7,-3,nt,nt,nt
O=C(c1ccco1)N1CCN(S(=O)(=O)/C=C/c2ccccc2)CC1,16,9,6,-1,7,13,nt,nt,nt
CSCCC(NC(=O)COc1ccccc1)C(=O)O (configuration not stated),8,-15,-25,0,0,-13,nt,nt,nt
N#Cc1nc(COc2ccc(F)cc2)oc1N1CCCC1,10,68*,-1,-6,13,17,40,65*,54*
COc1ccc(CN(C)C[C@@H]2OCc3cnnn3CCCC(=O)N([C@H](C)CO)C[C@H]2C)cc1,nt,nt,nt,-2,nt,nt,nt,nt,nt
CCc1noc(C)c1C(=O)Nc1nc2c(F)cc(F)cc2s1,29,72*,25,4,40,nt,76*,79*,67*
COc1ccc(C(=O)c2ccccc2)c(OCC(=O)NC2CC2)c1,-4,52*,-20,-1,-1,28,70*,nt,nt
O=C(NC(=S)Nc1cccc([N+](=O)[O-])c1)c1ccccc1,15,51*,11,-2,0,2,64*,43,39
O=C(CNc1ccccc1OC(F)F)N1CCc2ccccc21,25,29,4,0,20,2,nt,nt,nt
O=C(NC(C(=O)N/N=C/c1cccnc1)c1n[nH]c(=O)c2ccccc12)c1ccccc1 (configuration not stated),4,-2,-6,-1,5,5,nt,nt,nt
O=C1C2N=NN(CC(=O)N3N=C(c4ccccc4)CC3c3ccc([N+](=O)[O-])cc3)C2C(=O)N1c1ccccc1 (configuration not stated),9,55*,15,nt,21,8,71*,nt,nt
CC(C)CCNC(=O)CCn1c(=S)oc2ccccc21,13,-2,6,2,9,-2,nt,nt,nt
CCN(CC)c1ccc(NC(=O)COc2ccc(C)cc2)cc1,-16,50,-23,0,7,18,42,47,40
O=[N+]([O-])c1ccc(N2CCCC2)cc1N1CCCC1,6,58*,0,1,22,-9,52*,63*,53*
CC(C)COC(=O)N1CCN(S(=O)(=O)c2ccc3c(c2)CCC3)CC1,16,53*,3,0,22,nt,51*,21,29
